# The supplement of paper PMC10849652
# About 8,800 targets were measured; listed, in parts, are those with a hit and a random draw of the rest. About 0.5% of all pairs of compound and target were hits. Values without a mark were called inactive.
# Assays:
# Assay in all cases: log2 fold change, soluble protein after heating vs DMSO (PISA); higher = thermal stabilisation; K562 lysate, 10 uM; active = over 0.2 and 3.5 SD of the protein, either way, in both replicates (recomputed)
# [1] = compound: NCC(=O)Nc1ccc(-n2nc(C(F)(F)F)cc2-c2ccc3c(ccc4ccccc43)c2)cc1
# Method in brief: (§1)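 The values are log-two fold changes in thermal stability compared with solvent controls and come from duplicates. They were obtained by TMTpro 16plex LC-MS/MS, with channel sums equalised, on the supernatant after 21,000xg for 90 min. That supernatant came from crude K562 extract at 1 mg/mL protein treated with 10 μM compound for 30 min, heated for 3 min across 48°C-58°C, pooled and brought to 0.5% NP-40 at 4°C.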
# [2] = compound: O=C(CCCCCCC(=O)Nc1ccccc1)NO [vorinostat]
# Method in brief: as §1
# [3] = compound: O=C(O)c1ccc2c(c1)nc(Nc1cccc(Cl)c1)c1ccncc12 [silmitasertib]
# Method in brief: as §1
# [4] = compound: O=C1NC(=O)C(c2cnc3ccccn23)=C1c1cn2c3c(cc(F)cc13)CN(C(=O)N1CCCCC1)CC2
# Method in brief: as §1
# [5] = compound: c1cn2cc(-c3ccc4cn[nH]c4c3)nc(Nc3ccc(N4CCOCC4)cc3)c2n1 [entospletinib]
# Method in brief: as §1
# Sequence of UniProt Q8NBX0 (Q8NBX0 whole entry, looked up): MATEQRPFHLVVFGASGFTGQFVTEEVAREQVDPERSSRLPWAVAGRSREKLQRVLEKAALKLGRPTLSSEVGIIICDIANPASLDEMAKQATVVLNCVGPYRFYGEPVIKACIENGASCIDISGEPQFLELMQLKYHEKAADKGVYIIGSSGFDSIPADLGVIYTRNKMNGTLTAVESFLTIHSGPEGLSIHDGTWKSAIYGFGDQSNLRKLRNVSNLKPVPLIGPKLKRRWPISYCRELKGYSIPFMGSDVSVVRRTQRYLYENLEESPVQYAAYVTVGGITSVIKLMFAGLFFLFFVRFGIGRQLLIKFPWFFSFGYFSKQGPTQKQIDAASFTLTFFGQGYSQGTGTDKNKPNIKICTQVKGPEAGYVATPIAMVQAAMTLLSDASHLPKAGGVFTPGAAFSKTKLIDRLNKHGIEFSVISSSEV
# Sequence of UniProt Q6GYQ0 (Q6GYQ0 whole entry, looked up): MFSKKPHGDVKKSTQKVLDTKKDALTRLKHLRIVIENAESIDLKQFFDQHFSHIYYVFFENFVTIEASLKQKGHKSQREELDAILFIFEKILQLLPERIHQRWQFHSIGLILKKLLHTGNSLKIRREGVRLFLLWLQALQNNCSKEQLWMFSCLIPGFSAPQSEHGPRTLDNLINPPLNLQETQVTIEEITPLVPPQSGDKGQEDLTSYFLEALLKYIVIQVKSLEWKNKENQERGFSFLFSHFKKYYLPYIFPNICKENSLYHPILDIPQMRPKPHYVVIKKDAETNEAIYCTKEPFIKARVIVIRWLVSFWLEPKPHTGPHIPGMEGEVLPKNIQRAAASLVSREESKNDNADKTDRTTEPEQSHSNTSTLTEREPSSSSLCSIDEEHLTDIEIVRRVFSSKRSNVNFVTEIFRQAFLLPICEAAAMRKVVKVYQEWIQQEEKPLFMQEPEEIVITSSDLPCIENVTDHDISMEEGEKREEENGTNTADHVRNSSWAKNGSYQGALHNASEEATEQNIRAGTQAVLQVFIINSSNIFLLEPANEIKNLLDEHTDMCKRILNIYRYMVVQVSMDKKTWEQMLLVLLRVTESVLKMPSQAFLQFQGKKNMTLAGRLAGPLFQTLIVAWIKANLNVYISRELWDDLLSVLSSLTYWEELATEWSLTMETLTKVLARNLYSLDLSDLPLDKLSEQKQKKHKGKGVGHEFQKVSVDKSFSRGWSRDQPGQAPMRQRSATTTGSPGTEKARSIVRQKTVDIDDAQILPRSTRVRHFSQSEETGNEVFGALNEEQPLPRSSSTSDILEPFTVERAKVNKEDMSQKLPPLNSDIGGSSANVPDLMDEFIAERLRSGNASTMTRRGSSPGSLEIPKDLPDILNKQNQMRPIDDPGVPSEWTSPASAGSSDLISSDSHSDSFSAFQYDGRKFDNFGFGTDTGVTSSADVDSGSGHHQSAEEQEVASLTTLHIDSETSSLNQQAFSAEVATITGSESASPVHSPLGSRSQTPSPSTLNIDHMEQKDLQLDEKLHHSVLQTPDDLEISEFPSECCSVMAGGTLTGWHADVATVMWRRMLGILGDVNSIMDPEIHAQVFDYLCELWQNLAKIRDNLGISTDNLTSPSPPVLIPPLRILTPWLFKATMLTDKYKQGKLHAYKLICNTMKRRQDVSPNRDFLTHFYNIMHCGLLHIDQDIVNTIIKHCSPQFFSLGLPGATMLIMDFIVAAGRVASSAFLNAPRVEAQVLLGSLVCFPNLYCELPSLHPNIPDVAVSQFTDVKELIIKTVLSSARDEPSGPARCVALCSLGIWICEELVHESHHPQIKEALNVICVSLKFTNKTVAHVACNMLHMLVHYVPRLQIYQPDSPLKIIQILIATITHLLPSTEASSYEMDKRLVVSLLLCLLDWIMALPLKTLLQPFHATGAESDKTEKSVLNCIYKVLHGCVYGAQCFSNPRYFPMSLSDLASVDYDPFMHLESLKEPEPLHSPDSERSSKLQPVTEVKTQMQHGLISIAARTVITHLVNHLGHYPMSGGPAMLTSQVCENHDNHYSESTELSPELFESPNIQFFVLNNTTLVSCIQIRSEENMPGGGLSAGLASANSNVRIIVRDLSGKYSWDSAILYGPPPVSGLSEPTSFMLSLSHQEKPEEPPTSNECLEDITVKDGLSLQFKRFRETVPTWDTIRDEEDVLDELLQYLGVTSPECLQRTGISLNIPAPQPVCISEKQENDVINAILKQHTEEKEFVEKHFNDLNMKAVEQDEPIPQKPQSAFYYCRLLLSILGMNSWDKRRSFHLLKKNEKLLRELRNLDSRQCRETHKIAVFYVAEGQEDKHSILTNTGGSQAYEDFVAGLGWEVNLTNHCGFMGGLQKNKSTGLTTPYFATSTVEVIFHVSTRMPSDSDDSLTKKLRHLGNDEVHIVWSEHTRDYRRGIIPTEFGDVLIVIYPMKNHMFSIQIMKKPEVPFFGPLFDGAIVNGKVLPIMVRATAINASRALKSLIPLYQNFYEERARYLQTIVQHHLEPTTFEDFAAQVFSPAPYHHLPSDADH
# Sequence of UniProt Q9Y3T6 (Q9Y3T6 whole entry, looked up, one chain of several): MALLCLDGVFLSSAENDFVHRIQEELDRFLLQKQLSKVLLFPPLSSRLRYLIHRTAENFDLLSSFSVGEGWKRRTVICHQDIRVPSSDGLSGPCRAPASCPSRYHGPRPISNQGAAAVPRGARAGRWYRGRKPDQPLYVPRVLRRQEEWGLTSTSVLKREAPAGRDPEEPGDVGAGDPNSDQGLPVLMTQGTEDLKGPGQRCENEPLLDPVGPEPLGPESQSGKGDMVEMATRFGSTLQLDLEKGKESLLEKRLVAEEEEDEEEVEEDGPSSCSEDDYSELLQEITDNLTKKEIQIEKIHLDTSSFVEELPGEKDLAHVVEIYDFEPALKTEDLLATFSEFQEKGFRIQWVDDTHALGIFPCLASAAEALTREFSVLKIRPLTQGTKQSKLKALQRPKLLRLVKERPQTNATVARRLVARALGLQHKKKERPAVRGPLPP
# Sequence of UniProt Q9H0R6 (Q9H0R6 whole entry, looked up): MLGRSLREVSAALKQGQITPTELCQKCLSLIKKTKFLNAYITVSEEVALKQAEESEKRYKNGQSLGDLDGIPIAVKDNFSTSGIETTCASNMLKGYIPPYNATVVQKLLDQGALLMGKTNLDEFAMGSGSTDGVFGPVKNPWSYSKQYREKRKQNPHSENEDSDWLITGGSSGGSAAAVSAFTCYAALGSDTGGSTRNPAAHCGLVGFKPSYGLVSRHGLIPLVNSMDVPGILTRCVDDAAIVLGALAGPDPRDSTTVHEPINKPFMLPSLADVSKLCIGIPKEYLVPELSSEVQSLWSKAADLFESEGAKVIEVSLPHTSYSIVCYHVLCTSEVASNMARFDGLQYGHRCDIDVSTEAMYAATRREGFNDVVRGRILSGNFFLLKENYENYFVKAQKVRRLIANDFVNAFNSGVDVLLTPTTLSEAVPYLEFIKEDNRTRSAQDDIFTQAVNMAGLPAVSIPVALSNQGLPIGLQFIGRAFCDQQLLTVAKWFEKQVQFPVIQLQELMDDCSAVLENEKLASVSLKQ
# Sequence of UniProt Q9BTD8 (Q9BTD8 whole entry, looked up): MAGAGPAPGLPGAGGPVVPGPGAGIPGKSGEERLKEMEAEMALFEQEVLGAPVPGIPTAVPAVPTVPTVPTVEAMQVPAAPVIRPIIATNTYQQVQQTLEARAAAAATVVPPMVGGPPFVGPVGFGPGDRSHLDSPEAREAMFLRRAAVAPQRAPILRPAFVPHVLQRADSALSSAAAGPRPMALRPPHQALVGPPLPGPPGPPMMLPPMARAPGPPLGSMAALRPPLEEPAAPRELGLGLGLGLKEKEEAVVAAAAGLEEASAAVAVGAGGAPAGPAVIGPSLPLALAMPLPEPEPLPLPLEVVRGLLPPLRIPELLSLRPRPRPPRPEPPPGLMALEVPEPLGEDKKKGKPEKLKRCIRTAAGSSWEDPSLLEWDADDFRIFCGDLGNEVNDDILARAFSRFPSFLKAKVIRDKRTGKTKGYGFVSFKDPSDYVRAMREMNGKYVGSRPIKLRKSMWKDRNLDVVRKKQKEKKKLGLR
# Sequence of UniProt P52756 (P52756 whole entry, looked up): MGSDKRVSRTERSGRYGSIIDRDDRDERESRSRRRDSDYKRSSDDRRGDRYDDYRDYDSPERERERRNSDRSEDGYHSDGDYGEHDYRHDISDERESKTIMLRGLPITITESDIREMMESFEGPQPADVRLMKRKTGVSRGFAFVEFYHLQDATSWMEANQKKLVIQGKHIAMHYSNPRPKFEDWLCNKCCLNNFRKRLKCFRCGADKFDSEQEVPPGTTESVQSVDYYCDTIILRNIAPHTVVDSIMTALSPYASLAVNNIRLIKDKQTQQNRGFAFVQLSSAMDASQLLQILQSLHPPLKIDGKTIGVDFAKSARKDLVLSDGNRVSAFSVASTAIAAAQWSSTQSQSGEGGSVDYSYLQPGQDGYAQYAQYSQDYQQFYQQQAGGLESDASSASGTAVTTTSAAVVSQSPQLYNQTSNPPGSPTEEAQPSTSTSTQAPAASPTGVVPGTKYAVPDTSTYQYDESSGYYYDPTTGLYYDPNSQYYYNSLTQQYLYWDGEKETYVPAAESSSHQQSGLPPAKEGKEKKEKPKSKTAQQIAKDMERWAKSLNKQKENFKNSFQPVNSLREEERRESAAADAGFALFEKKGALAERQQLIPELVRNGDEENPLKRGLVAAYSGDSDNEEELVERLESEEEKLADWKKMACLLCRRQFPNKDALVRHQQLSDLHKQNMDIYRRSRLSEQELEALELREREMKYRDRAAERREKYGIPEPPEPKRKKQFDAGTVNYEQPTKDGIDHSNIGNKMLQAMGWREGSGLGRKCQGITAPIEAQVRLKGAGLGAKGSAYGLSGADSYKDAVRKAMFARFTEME
# Sequence of UniProt Q53S08 (Q53S08 whole entry, looked up): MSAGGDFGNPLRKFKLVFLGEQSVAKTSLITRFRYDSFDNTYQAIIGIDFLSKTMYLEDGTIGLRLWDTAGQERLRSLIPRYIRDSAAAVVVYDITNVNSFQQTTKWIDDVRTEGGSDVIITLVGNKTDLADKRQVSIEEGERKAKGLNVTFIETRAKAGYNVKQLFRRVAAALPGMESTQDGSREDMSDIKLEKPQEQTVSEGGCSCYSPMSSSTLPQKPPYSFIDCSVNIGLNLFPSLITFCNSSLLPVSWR
Target,log2 fold change [1],log2 fold change [2],log2 fold change [3],log2 fold change [4],log2 fold change [5]
QRSL1 (UniProt Q9H0R6),0.066,-0.308 (active),0.051,0.028,0.019
"QSER1, A0A3B3IRW6",-0.013,-0.236 (active),0.038,0.033,0.002
RBM42 (UniProt Q9BTD8),0.19,-0.04,-0.031,0.018,-0.058
RBM5 (UniProt P52756),0.036,-0.427 (active),0.072,-0.056,0.023
RAB21 (UniProt Q9UL25),0.017,-0.235,-0.021,0.029,0.02
R3HCC1 (UniProt Q9Y3T6),0.045,-0.259 (active),-0.036,-0.002,0.067
RALGAPA1 isoform 6 (UniProt Q6GYQ0),0.047,0.034,-0.054,-0.027,-0.022
SCCPDH (UniProt Q8NBX0),-0.129,0.34,-0.19,0.115,0.087
RAB6D (UniProt Q53S08),-0.012,0.151,-0.02,-0.011,-0.01
